# Experimental data as given in PMC4336329 (PLoS ONE, 2015).
# The campaign covered roughly 310,000 compounds. About 14,000 (4.5%) showed an effect of 50% or more. The effect is printed as a negative number. For the sample, strong results were picked, then their nearest neighbours and some compounds at random.
# Molecular target: human ether-à-go-go-related gene (hERG) potassium channel (human, UniProt Q12809)
# Experiment: primary screen, population patch clamp on CHO cells stably expressing hERG; higher = less effect of the substance
# 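Note: peak tail current of the secondary pulse compared with the same well before compound.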
# Sequence of human ether-à-go-go-related gene (hERG) potassium channel (Q12809 whole entry, looked up): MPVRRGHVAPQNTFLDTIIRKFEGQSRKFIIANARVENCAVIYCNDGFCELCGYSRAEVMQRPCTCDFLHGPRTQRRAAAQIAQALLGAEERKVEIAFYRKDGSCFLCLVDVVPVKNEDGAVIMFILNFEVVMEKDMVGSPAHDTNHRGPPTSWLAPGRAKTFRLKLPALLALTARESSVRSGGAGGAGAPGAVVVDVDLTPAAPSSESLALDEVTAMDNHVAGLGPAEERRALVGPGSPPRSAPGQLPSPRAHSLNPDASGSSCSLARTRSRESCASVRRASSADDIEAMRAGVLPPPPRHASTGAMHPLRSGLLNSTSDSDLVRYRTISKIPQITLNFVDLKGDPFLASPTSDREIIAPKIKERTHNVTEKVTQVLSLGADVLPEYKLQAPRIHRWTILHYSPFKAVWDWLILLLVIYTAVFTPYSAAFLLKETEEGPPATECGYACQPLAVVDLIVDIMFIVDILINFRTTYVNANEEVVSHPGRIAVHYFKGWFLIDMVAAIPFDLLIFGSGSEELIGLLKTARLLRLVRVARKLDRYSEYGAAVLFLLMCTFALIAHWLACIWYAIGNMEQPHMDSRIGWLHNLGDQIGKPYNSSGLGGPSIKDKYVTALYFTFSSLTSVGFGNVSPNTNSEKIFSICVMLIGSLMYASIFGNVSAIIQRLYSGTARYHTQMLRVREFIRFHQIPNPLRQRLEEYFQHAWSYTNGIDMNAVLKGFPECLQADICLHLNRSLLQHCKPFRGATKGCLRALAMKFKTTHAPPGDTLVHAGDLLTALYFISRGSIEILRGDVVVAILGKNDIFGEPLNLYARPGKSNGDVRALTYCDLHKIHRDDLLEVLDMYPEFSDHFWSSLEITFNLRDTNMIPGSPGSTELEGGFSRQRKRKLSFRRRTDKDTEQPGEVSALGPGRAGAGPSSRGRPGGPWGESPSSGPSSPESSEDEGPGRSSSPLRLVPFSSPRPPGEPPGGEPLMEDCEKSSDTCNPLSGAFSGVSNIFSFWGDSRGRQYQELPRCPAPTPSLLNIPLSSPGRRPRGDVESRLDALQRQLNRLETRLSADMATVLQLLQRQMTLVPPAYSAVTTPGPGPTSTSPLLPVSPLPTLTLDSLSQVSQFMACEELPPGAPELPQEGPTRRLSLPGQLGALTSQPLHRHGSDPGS
row,SMILES,"hERG current change (%, negative = inhibition) at 10uM"
1,COC(=O)c1cc(C(=O)Nc2ccc(Cl)cn2)cc([N+](=O)[O-])c1,-19%
2,CCOc1ccc(Cn2ccnc2CCl)cc1[N+](=O)[O-],-33.2%
3,COc1ccc(-c2[nH]c3ccccc3c2SCCNC(=O)c2cc3ccccc3oc2=O)cc1,-0.175%
4,Cc1nnc(N2C(=O)C(O)=C(C(=O)c3ccco3)C2c2cccc3ccccc23)s1 (centres unmarked),-0.387%
5,Br.N=c1n(CCN2CCOCC2)c2ccccc2n1CC(=O)c1cccc([N+](=O)[O-])c1,-42.2%
6,CN1C(=O)N(C)c2ccc(Br)c3cccc1c23,23.5%
7,Clc1ccccc1OCCCCN1CCCC1,-29.6%
8,CC1(C)Cc2ccccc2-c2nc3n(c(=O)c21)CCCS3,12.8%
9,COc1ccc2c(CCNC(=O)c3ccco3)c[nH]c2c1,-1.53%
10,Nc1ccc(Br)c[n+]1Cc1cccc2cccnc12.[Br-],-51.6%
11,CCO.Cc1nn(-c2ccccn2)c2c1C(c1ccsc1)C1=C(CCCC1=O)N2 (centres unmarked),-16.1%
12,Cc1cccn2c(=O)nc(SCC(=O)N3CCN(c4ccccc4)CC3)nc12,-67.6%
13,CCN(CC)S(=O)(=O)c1ccc(Cl)c(C(=O)NC2CCN(Cc3ccccc3)CC2)c1.Cl,-28.8%
14,COc1ccc2[nH]c(C)c(CCN3C(=O)OC(C)(C)C3(C)O)c2c1 (centres unmarked),9.02%
15,O=C(NCCCN=C1NS(=O)(=O)c2ccccc21)c1ccco1,-10%
16,CN(C)c1ccc(Nc2cc(Cl)ncn2)cc1,1.65%
17,CN(C)CC1CCCCC1OC(=O)c1ccc(Cl)c(Cl)c1.Cl (centres unmarked),-52.1%
18,Cn1nccc1C(=O)Nc1ccc(OC(=O)c2ccnn2C)cc1,-6.68%
19,COc1ccc(C(CNC(=O)c2cccc(N(C)C)c2)N2CCCC2)cc1 (centres unmarked),-28.3%
20,Cc1cc(C(=O)Nc2ccc(F)cc2)c2ccccc2n1,-0.679%
21,COc1ccc(C(CCNCc2ccccc2)c2ccc(F)cc2)cc1 (centres unmarked),-66.7%
22,O=c1nc(SCc2cccc(C(F)(F)F)c2)nc2ccccn12,-37%

row,SMILES,"hERG current change (%, negative = inhibition) at 10uM"
1,Cc1ccc(NC(=O)NCCN2CCCCC2)cc1C,-15.8%
2,O=C(N/N=C/c1c(O)n(-c2ccccc2)c(=O)[nH]c1=O)c1ccncc1,16.2%
3,COc1cc(-c2nc3ccc4ccccc4c3c3c2CCC3)ccc1O,13.8%
4,O=C(NCCN1C(=O)S/C(=C\c2cccnc2)C1=O)c1cc(S(=O)(=O)N2CCOCC2)ccc1F,-59%
5,O=C(CSc1nc2c(c(=O)n1-c1ccccc1)SCC2)N1CCOCC1,5.25%
6,C=CCOc1ccc(/C=C/C(=O)OCC(=O)NCCc2ccccc2)cc1,8.61%
7,Cc1cccc(NC(=O)C(C)n2cc([N+](=O)[O-])cn2)n1 (centres unmarked),-7.48%
8,COc1ccc(C(=O)NCCN2C(=O)S/C(=C\c3cccnc3)C2=O)c(OC)c1OC,-9.86%
9,COc1ccc(OC)c(NC(=O)N2CCCC(C(=O)c3ccccc3OC)C2)c1 (centres unmarked),5.87%
10,O=C(C1CC1)N1CCN(c2ccc(O)cc2)CC1,-17.3%
11,CCOC(=O)N1CCN(S(=O)(=O)c2cc3c(cc2C)NC(=O)CO3)CC1,-36.2%
12,CCN(C(=O)COC(=O)c1ccc(C)c(S(=O)(=O)N2CCCCC2)c1)C1CCS(=O)(=O)C1 (centres unmarked),-66.5%
13,Cl.OC(COCC1COc2ccccc2O1)CN1CCN(c2ccccc2F)CC1 (centres unmarked),-58.9%
14,COc1ccccc1CNC(=O)c1ccc(OC(C)C)cc1,17.6%
15,O=C(NCc1ccc2c(c1)OCO2)c1ccc(CN2CCc3ccccc3C2)cc1,-52.5%
16,CC(=O)c1ccc(S(=O)(=O)N2CCCC(N(C)CCc3ccccn3)C2)cc1 (centres unmarked),-65.3%
17,CCN(CC)C(=O)c1c(NC(=O)c2ccccc2)sc(C)c1C,-6.01%
18,CCOc1ccc(Nc2cc(C)nc(N3CCOCC3)n2)cc1,0.875%
19,O=C1c2ccccc2-c2onc3c(N4CCN(CCO)CC4)cc(N4CCN(C(=O)c5ccco5)CC4)c1c23,-22.1%
20,ON1C2CCCCC2N(O)C1c1ccccc1 (centres unmarked),13.2%
21,COc1ccc(-n2ncc3c2CC(C)(C)CC3NC(=O)C2=CC(=O)CC(C)(C)O2)cc1 (centres unmarked),-68.3%
22,O=C(Nc1cc(C(F)(F)F)ccc1Cl)C(NCc1ccccc1)c1ccccc1 (centres unmarked),2.13%

row,SMILES,"hERG current change (%, negative = inhibition) at 10uM"
1,O=C(CNC(=S)N(CCCN1CCOCC1)Cc1cccs1)NC1CCCC1,-19.7%
2,Cc1cc(C(=O)CN2C(=O)C(=O)N(C)C2=O)c(C)n1-c1cccc(S(=O)(=O)N2CCOCC2)c1,-63.4%
3,O=C(CNC(=O)c1[nH]cnc1C(=O)N[C@@H](Cc1ccccc1)C(=O)OCc1ccccc1)OCc1ccccc1,7.48%
4,COc1ccc(OC)c(C(=O)Cn2nnc3ccccc3c2=O)c1,9.14%
5,CCC(Sc1nc2ccccc2o1)C(=O)Nc1nnc(C)s1 (centres unmarked),-12.4%
6,COc1ccc(-c2nnc(N3CCCCC3)c3ccccc23)cc1,-47.3%
7,S=C1SCN(Cc2cccnc2)CN1Cc1cccnc1,-20.9%
8,CC(C)(C)NC(=O)Cn1nnc(-c2ccc(Cl)cc2)n1,2.32%
9,N#Cc1ccc(Oc2cc(C(F)(F)F)nc(-c3ccccn3)n2)cc1,5.26%
10,CCC(C)Sc1nc2c(c(=O)[nH]c(=O)n2C)n1C (centres unmarked),-4.04%
11,CSc1ccc(CN(C)CC(=O)NC(=O)NC(C)(C)C)cc1,-3.83%
12,COc1ccc(CN2C(=O)c3ccccc3C2=O)cc1C(=O)N(C)CC(=O)Nc1c(C)cccc1C,-16.7%
13,COc1ccc(-c2cc(C)no2)cc1S(=O)(=O)N1CCN(c2ccccc2F)CC1,3.36%
14,CCN(CC)c1ncnc2scc(C3COc4ccccc4O3)c12 (centres unmarked),-8.77%
15,CCCCn1c(SCC(N)=O)nc2c(sc3ccccc32)c1=O,-12.4%
16,CCOC(=O)N1CCN(C(=O)C2COc3ccccc3O2)CC1 (centres unmarked),-2.28%
17,COc1ccc(S(=O)(=O)N2CCOC2CNC(=O)C(=O)NCc2ccccn2)cc1C (centres unmarked),11.6%
18,c1ccc2c(c1)c1ccccc1n1c(-c3ccc4c(c3)OCO4)nnc21,3.9%
19,CCOC(=O)c1c(C)[nH]c(C(=O)OC(C)C(=O)NCc2ccccc2)c1C (centres unmarked),17.4%
20,COc1ccc(C)cc1Nc1n[n+](C)c(-c2c3ccccc3cc3ccccc23)s1.[Cl-],13.3%
21,COc1ccc(CC(=O)N2CCC(n3nccc3NC(=O)C3CC3)CC2)cc1,13.7%
22,NS(=O)(=O)c1cc(C(=O)OCC(=O)Nc2ccccc2[N+](=O)[O-])ccc1Cl,-6.13%

row,SMILES,"hERG current change (%, negative = inhibition) at 10uM"
1,CC(=O)/C=C(\C)Nc1ccc(-c2cnc(-c3ccccc3)o2)cc1,-4.59%
2,OCC1(CCc2ccccc2)CCN(Cc2cc(F)ccc2-n2cccn2)CC1,-78.1%
3,COC(=O)c1ccc(/C=C2\Oc3ccccc3NC2=O)cc1,15.5%
4,Cc1cc(Br)ccc1NC(=O)CN(C)C(=O)CCSc1ccc(F)cc1,0.468%
5,Cc1c(C(=O)NC2CCCc3ccccc32)oc2ccc(S(=O)(=O)N3CCOCC3)cc12 (centres unmarked),-2.45%
6,CC(C)(C)OC(=O)N1CCC(NC(=O)c2[nH]cnc2C(=O)Nc2ccccc2)CC1,-15%
7,CC(C(=O)NCC(=O)Nc1ccc(F)c(F)c1F)N1CCN(Cc2ccc(C#N)cc2)CC1 (centres unmarked),-61%
8,Cc1[nH]c2ccccc2c1C(=O)CN1CCSCC1,5.84%
9,O=C(Cn1c(=O)c2cccn2c2ccc(F)cc21)NCCCN1CCN(c2ccccc2F)CC1,-50.5%
10,CCCCOC(=O)NC(NCC(O)c1ccccc1)(C(F)(F)F)C(F)(F)F (centres unmarked),6.78%
11,Cn1c(=O)[nH]c(=O)c2c1nc(N1CCCCC1)n2CC(O)COc1ccc([N+](=O)[O-])cc1 (centres unmarked),-69.8%
12,O=C(CN1CCN(S(=O)(=O)c2ccc(Cl)s2)CC1)N1CCOCC1,14.4%
13,CN(C)c1ccc(NC(=O)c2cccc([N+](=O)[O-])c2)c2ccccc12,-4.86%
14,COc1ccc(NC(=O)c2cccs2)c([N+](=O)[O-])c1,-3.28%
15,CC(C)(C)C(=O)Nc1ccc(NC(=O)C(C)(C)C)cc1,-6.63%
16,Cc1ccc(S(=O)(=O)N2CCCC(CCC(=O)NCc3ccccc3F)C2)s1 (centres unmarked),-50.7%
17,COc1cc(CNS(=O)(=O)CCl)cc(OC)c1OC,12.7%
18,C#CCOCCOCCOCCNc1nc(N2CCN(C(=O)[C@H](CCC(=O)O)n3cc(C(N)CO)nn3)CC2)nc(N2CCN(C(=O)[C@H](Cc3ccc(O)cc3)n3cc(C(N)[C@H](C)CC)nn3)CC2)n1.Cl (some centres unmarked),9.89%
19,Cc1cc(OCC(O)CN)ccc1Cl (centres unmarked),8.74%
20,O=C(O)C1CCCCC1C(=O)Nc1nc(-c2ccc(Cl)s2)cs1 (centres unmarked),13.7%
